Results reported in PubChem BioAssay AID1159580 (chemical genetic matrix, 2015).
In all, about 5,500 compounds went through this assay and about 2,000 (36%) were called active. Another 18% or so got no clear call; they are omitted. Rule as the data show it: active = normalized growth mostly below about 0.91 (no sharp cut-off); inconclusive = no clear call, values can overlap the other calls; inactive = mostly above about 0.92. The list shows a part of the results.

Assay: chemical genetic growth profiling, strain panel (AID 1159580);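 also: tested at 20 µM; growth read once vehicle control cultures reached saturation at 30 °C; 1 = growth at the plate median or of vehicle wells; lower values mean less growth of the strain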
Conditions: growth OD

Measured: normalized growth

CC(C)(C)OC(=O)N1CCC(C(N)=O)CC1
inactive: S. cerevisiae deletion strains, locus YAL013W, strain DEP1, stronger effect = lower value 0.997 | S. cerevisiae deletion strains, locus YBR229C, strain ROT2, stronger effect = lower value 1.01 | S. cerevisiae deletion strains, locus YCL061C, strain MRC1, stronger effect = lower value 1.02 | S. cerevisiae deletion strains, locus YDL101C, strain DUN1, stronger effect = lower value 1.01 | S. cerevisiae deletion strains, locus YDR150W, strain NUM1, stronger effect = lower value 1.01 | S. cerevisiae deletion strains, locus YEL061C, strain CIN8, stronger effect = lower value 1.01 | S. cerevisiae deletion strains, locus YGR078C, strain PAC10, stronger effect = lower value 1.01 | S. cerevisiae deletion strains, locus YHR030C, strain SLT2, stronger effect = lower value 1.08 | S. cerevisiae deletion strains, locus YHR087W, strain rtc3, stronger effect = lower value 1.01 | S. cerevisiae deletion strains, locus YJR043C, strain POL32, stronger effect = lower value 1.01 | S. cerevisiae deletion strains, locus YJR075W, strain HOC1, stronger effect = lower value 1.01 | S. cerevisiae deletion strains, locus YLR039C, strain RIC1, stronger effect = lower value 1.04 | S. cerevisiae deletion strains, locus YLR058C, strain SHM2 (second series), stronger effect = lower value 1.01 | S. cerevisiae deletion strains, locus YLR085C, strain ARP6, stronger effect = lower value 1.02 | S. cerevisiae deletion strains, locus YLR262C, strain YPT6, stronger effect = lower value 1.07 | S. cerevisiae deletion strains, locus YML094W, strain GIM5, stronger effect = lower value 1.03 | S. cerevisiae deletion strains, locus YMR219W, strain ESC1, stronger effect = lower value 1.01 | S. cerevisiae deletion strains, locus YMR263W, strain SAP30, stronger effect = lower value 1.02 | S. cerevisiae deletion strains, locus YMR307W, strain GAS1, stronger effect = lower value 1.04 | S. cerevisiae deletion strains, locus YNL153C, strain GIM3, stronger effect = lower value 1.01 | S. cerevisiae deletion strains, locus YNL298W, strain CLA4 (second series), stronger effect = lower value 1.03 | S. cerevisiae deletion strains, locus YNL322C, strain KRE1, stronger effect = lower value 1.02 | S. cerevisiae deletion strains, locus YNR030W, strain Alg12, stronger effect = lower value 1.03 | S. cerevisiae deletion strains, locus YPL055C, strain LGE1, stronger effect = lower value 1.01 | S. cerevisiae deletion strains, locus YPL241C, strain CIN2, stronger effect = lower value 1.03 | S. cerevisiae deletion strains, locus YPR135W, strain CTF4, stronger effect = lower value 0.974 | S. cerevisiae strains, strain wild type, stronger effect = lower value 1.02
